# Source: PubChem (National Center for Advancing Translational Sciences (NCATS))
# Shown are actives, neighbours in structure and some others; about 2.7% of the full set was active somewhere.
# Tau ThT inhib = inhibitors of human tau fibril formation, thioflavin T binding. recombinant tau K18 P301L, heparin-induced fibrillization, ThT fluorescence. Potency, µM (top dose mostly 57.4 µM), for inactives: at the highest dose activity, negative = inhibition, most hits filed as inhibitors. AID 1460. 270,000 compounds, 2.1% hits. P10636; note: potency is the fitted concentration of half-maximal effect; nearly all actives have a fitted effect of over 55% in size
# Target sequence (P10636 561-689 P618L limits assumed): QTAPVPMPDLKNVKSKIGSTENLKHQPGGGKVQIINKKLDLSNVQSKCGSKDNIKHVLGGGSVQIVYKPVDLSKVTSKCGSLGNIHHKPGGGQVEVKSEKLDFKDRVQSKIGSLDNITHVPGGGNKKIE
#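 Aggregation was driven by heparin (20 uM final) acting on recombinant tau […] bearing P301L in 100 mM sodium acetate pH 7; fibrils were detected with Thioflavin T.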
# Tau fluor cs = counter-screen for tau fibril formation inhibitors | Potency, µM (series often up to 57.7 µM), for inactives: at the top dose activity change, negative = decrease | AID 1463 | 280,000 compounds, 0.93% hits | tau K18 P301L (four-repeat tau fragment) Alexa594 fluorescence, heparin fibrillization; note: potency is the fitted concentration of half-maximal effect; nearly all actives have a fitted effect of over 55% in size
#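 Human K18 P301L tau (15 uM unlabeled plus 0.24 uM Alexa 594-labeled, final) in 100 mM sodium acetate pH 7 was mixed with compound and 20 uM heparin and incubated 6 hr at 37 C.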
# Tau FP inhib = blocks human tau fibril formation measured by polarization; 280,000 compounds, 0.39% hits; K18 P301L tau heparin fibrillization, Alexa594 FP, 6 h; Potency, µM (top dose mostly 57.7 µM), inactives show at the highest dose activity, negative = inhibition, usual class: inhibitors; P10636; AID 1468; note: potency is the fitted concentration of half-maximal effect; nearly all actives have a fitted effect of over 55% in size
#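 Human K18 P301L fragment (15 uM unlabeled plus 0.24 uM Alexa 594-labeled) in 100 mM sodium acetate pH 7 with compound, aggregation induced by 20 uM heparin for 6 hr at 37 C. ThT (30 uM) added for 1 hr, then Alexa 594 FP read.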
# Coupling enz = inhibits coupling enzyme system, counter-screen for aldolase hits; coupling enzyme system counterscreen, AmpLite Red fluorescence; activity change, negative = inhibition, % at 58.2 µM, hits read low; 290,000 compounds, 0.67% hits; AID 2472; in the data active = activity change below about -30%
#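 First, compound is pin-transferred into glyceraldehyde-3-phosphate coupling-enzyme reagent at 57.5 uM final and held 10 min at RT. Next, substrate, coupling system and AmpLite Red are added. After 20 min RT, fluorescence (525/598 nm) is read.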
# Starred values were filed as active, the others as inactive; ? = inconclusive; nt = not tested or not shown; [ ] = remark or other dose. Unless noted, calls come from the whole dose curve; as a rule, active = well fitted curve in the direction sought with a large enough effect; inconclusive = small, poorly fitted or top-dose-only effect, or another doubt; inactive = no such curve, though single readings can be large; an effect the other way counts as inactive or inconclusive. % is set by controls: 0 for no effect and ±100 for the full control effect.
SMILES,Tau ThT inhib,Tau fluor cs,Tau FP inhib,Coupling enz
COc1ccc(NS(=O)(=O)c2ccc3nc(-c4ccccc4)[nH]c3c2)cc1,6%,?,?,nt
O=C(N/N=C/c1ccc(N2CCOCC2)c([N+](=O)[O-])c1)c1ccc(F)cc1,11µM*,-29%,9%,0
Clc1ccc(Nc2ccc(-n3ccnc3)nn2)cc1Cl,1%,13µM*[quencher],?,0
CC1=C(C(=O)Nc2ccccc2C)C(c2cccnc2)n2nc(SCc3ccccc3F)nc2N1 (configuration not stated),-9%,-10%,?,nt
Cc1ccc(NC(=O)c2ccc(NCCN)c([N+](=O)[O-])c2)cc1,14µM*,-28%,8%,8
Nc1nc(N)c(C=Nc2ccc(Br)cc2)c(Nc2ccc(Br)cc2)n1,28µM*,10µM*[quencher],?,1
CCOC(=O)c1c(-c2cccc([N+](=O)[O-])c2)csc1NC(=O)C1CC1,?,-30%,0%,-15
CCOCCCNS(=O)(=O)c1ccc2c(c1)OCCO2,16µM*,16µM*[quencher],-5%,2
O=C(O)[C@H](Cc1c[nH]c2ccccc12)N1C(=O)C2=CCCC=C2C1=O,nt,nt,nt,3
Cc1ccsc1C1C(C#N)=C(N)N(N(C)C)C2=C1C(=O)CCC2 (configuration not stated),-1%,-4%,-6%,-44*
CSc1ccc(/C=C/c2nc3ccccc3n2S(=O)(=O)c2ccc(Br)cc2)cc1,3%,32µM*[quencher],?,nt
COc1cccc(-c2cc(C(F)(F)F)nc(NCCc3ccc(OC)c(OC)c3)n2)c1,?,?,-15%,nt
CCC(=O)Nc1ccc(-c2cc(-c3ccccc3)nc(-c3ccc(NC(=O)CC)cc3)n2)cc1,-8%,?,11µM*,1
Cc1cc(C)c(Nc2cc(S(=O)(=O)O)c(N)c3c2C(=O)c2ccccc2C3=O)c(C)c1,7.9µM*,7.1µM*[quencher],20µM*,-4
CCCC/C=C/[C@H](C)[C@@](C)(COC(=O)c1ccc(Br)cc1)Cc1ccccc1,nt,nt,nt,0
Cc1ccccc1-c1nnc(SCC(=O)N2CCCc3ccccc32)o1,-17%,-14%,-1%,nt
N#Cc1ccc(-c2cccnc2)nc1SCC(=O)c1ccccc1,4.5µM*,?,-3%,2
N#CC1=C(N)NC(SCc2ccc(Cl)cc2)=C(C#N)C12CCCCC2,?,8.9µM*[quencher],6%,-4
CCOC(=O)N1CCc2c(sc3c2C(=O)NC(c2ccccc2)N3)C1 (configuration not stated),28µM*,-28%,?,-30
Cc1ccc(S(=O)(=O)c2nc(Nc3ccccc3)sc2Cl)cc1,-1%,14µM*[quencher],?,1
CNS(=O)(=O)c1cc(-c2nnc(Nc3cc(C)ccc3C)c3ccccc23)ccc1C,-12%,-22%,-5%,nt
Cc1oc2c(c1C(=O)c1ccc(Cl)cc1)C(=O)C(=O)c1ccccc1-2,2.2µM*,-28%,?,-79*
c1csc(-c2ccnc3ncnn23)c1,0%,7%,3%,-1
CCC(C=C[C@@H]1OC(=O)C=C[C@H]1C)=C[C@H](C)CC=CC(C)=C[C@@H](C)C(=O)[C@@H](C)[C@H](O)[C@@H](C)CC(C)=CC(=O)O,3%[2.31 µM],-2%[2.34 µM],5%[2.34 µM],-59*
CCn1c(SCC(=O)N/N=C/c2c[nH]c3ccccc23)nnc1-c1ccc(C(C)(C)C)cc1,?,18µM*[quencher],-4%,4
SMILES,Tau ThT inhib,Tau fluor cs,Tau FP inhib,Coupling enz
Cc1ccc(N=Nc2c(N)n(-c3ccccc3)[nH]c2=O)cc1,3.2µM*,10µM*[quencher],-2%,0
CC1=CC(C)(C)N2C(=O)C(=Nc3ccc(O)cc3)c3cccc1c32,13µM*,?,28µM*,-45*
CCOc1ccccc1CNS(=O)(=O)c1ccc(-c2coc(C)n2)cc1,7%,-9%,8%,nt
Cc1ccc(NC(=O)Nc2cccc([N+](=O)[O-])c2)cc1F,?,5.6µM*[quencher],?,-6
Cc1ccc(SCc2[nH]nc3c2C(C(C)C)C(C#N)=C(N)O3)cc1 (configuration not stated),-5%,-19%,3%,0
COc1ccc(NC(=O)C2CCCN2S(=O)(=O)c2ccc3nc(-c4ccccc4)[nH]c3c2)cc1 (configuration not stated),2%,-1%,-14%,nt
COc1ccc(N2C(=O)C(Cl)=C(N3CCOCC3)C2=O)cc1,nt,nt,nt,4
CCOc1ccccc1C1C(C#N)=C(N)Oc2n[nH]c(CC)c21 (configuration not stated),-9%,-9%,-1%,-1
Oc1ccc(Cl)cc1-c1cc(-c2ccccc2Cl)[nH]n1,-12%,?,-18%,0
O=[N+]([O-])c1ccc2nc(C(O)C(O)c3nc4ccc([N+](=O)[O-])cc4[nH]3)[nH]c2c1 (configuration not stated),nt,nt,nt,1
O=C(CCSCc1ccccc1Cl)NCc1ccco1,-6%,-10%,-2%,0
O=C1c2ccccc2C(=O)c2c1ccc(C(=O)N1CCCCC1)c2NCCO,-15%,-12%,-2%,0
COc1ccc(C(=O)N/N=C/C(=O)c2ccccc2)cc1,nt,nt,nt,3
O=C(Nc1ccc2oc(-c3ccccc3)nc2c1)c1cccnc1,-14%,-17%,4%,-4
CCOC(=O)c1c(NC(C)=O)c2c3c(sc2n1Cc1nc(-c2ccccc2C)oc1C)CCCC3,6%,10%,1%,nt
COc1cc([N+](=O)[O-])ccc1-c1ccc(C(=O)Nc2ccc(NC(C)=O)cc2)o1,5µM*,?,-6%,-5
CC(=O)Nc1ccc(-c2cc(-c3ccc(NC(C)=O)cc3)nc(-c3ccc(NC(C)=O)cc3)n2)cc1,4%,1%,?,-3
O=C(CCn1cnc2onc(-c3ccc(F)cc3)c2c1=O)Nc1cccc(C(F)(F)F)c1,14%,?,22µM*,nt
Cc1ccc(S(=O)(=O)Nc2ccc(NC(=O)Nc3cccc(C(F)(F)F)c3)cc2)cc1,-11%,2.5µM*[quencher],13µM*,-3
Fc1ccccc1N1CCN(c2c3c(nc4nncn24)CCC3)CC1,?,-8%,0%,nt
CC(=O)O[C@H]1CC(C)(C)C(=C=C/C(C)=C/C=C/C(C)=C/C=C/C=C(C)/C=C/C=C(\C)C(=O)C[C@@]23O[C@]2(C)C[C@@H](O)CC3(C)C)[C@](C)(O)C1,25µM*,-10%,?,0
COc1ccccc1NC(=O)c1cc2cc(Br)ccc2cc1O,nt,6.3µM*[quencher],-6%,-20
CCNc1ccc(C(=O)NN=C2CCCC2)cc1[N+](=O)[O-],8.9µM*,-18%,4%,-1
O=[N+]([O-])c1cc(Cc2ccccc2)cc(C=Nc2ccc(N3CCOCC3)cc2)c1O,10µM*,?,?,-4
CCOCc1cnc(C)nc1NCC(=O)c1c(C)[nH]c2ccc(OC)cc12,2%,-8%,-1%,-49*
SMILES,Tau ThT inhib,Tau fluor cs,Tau FP inhib,Coupling enz
COc1cc(/C=C2/CC(C)OC2=O)c([N+](=O)[O-])cc1OC (configuration not stated),nt,nt,nt,0
COc1cc2c(cc1NC(=O)Nc1cccc(C)c1)oc1ccccc12,?,7.9µM*[quencher],-1%,0
COc1cc(C2C(C(=O)OCC(C)C)=C(C)N=C3SCCC(=O)N32)ccc1OCc1ccccc1 (configuration not stated),-5%,-7%,-6%,nt
CCOc1ccc2c(c1)n([O-])c1c([n+]2=O)CCCC1,20µM*,-22%,?,-58*
COc1ccc(-c2nnc(SCC(=O)N(C)C3CCCCC3)o2)cc1OC,-8%,-30%,-12%,nt
Cc1[nH]c2ccc(C(=O)NC3CCC(C)CC3)cc2c1C (configuration not stated),nt,nt,nt,0
COc1ccccc1NC1=C(N2CCCCC2)C(=O)c2ccccc2C1=O,13µM*,?,?,-51*
COc1ccc(C2=Nn3c(nnc3-c3ccccc3O)SC2)cc1OC,nt,nt,nt,5
